From PubChem BioAssay (NCI)
The panel holds about 83,000 compounds, 20% with a hit somewhere; the sample as a whole holds those more often.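 Negative percent growth values reflect cell death: -40 means 40% of the cells present at the start died, and -100 means all died.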 Values without a mark were called inactive. Calls of active or inactive are those of the source. Rule for the calls: active = growth percent below 10; inactive = the rest.

Legend:
Experiment in all cases: NCI-60 one-dose screen, 48 h (100 = growth as untreated, 0 = no growth, -100 = all killed)
Conditions in all cases: 10 µM unless noted
HT29 colon = system: HT29 colon
SNB-75 CNS = system: SNB-75 CNS
SNB-19 CNS = system: SNB-19 CNS
U251 CNS = system: U251 CNS
SK-MEL-5 melanoma = system: SK-MEL-5 melanoma
LOX IMVI melanoma = system: LOX IMVI melanoma
SK-MEL-28 melanoma = system: SK-MEL-28 melanoma
SK-MEL-2 melanoma = system: SK-MEL-2 melanoma
EKVX NSCLC = system: EKVX NSCLC
SN12C renal = system: SN12C renal
UO-31 renal = system: UO-31 renal
TK-10 renal = system: TK-10 renal
ACHN renal = system: ACHN renal
CAKI-1 renal = system: CAKI-1 renal
A498 renal = system: A498 renal
MOLT-4 leukemia = system: MOLT-4 leukemia
SR leukemia = system: SR leukemia
UACC-62 melanoma = system: UACC-62 melanoma
CCRF-CEM leukemia = system: CCRF-CEM leukemia
PC-3 prostate = system: PC-3 prostate

| SMILES | growth (HT29 colon) | growth (SNB-75 CNS) | growth (SNB-19 CNS) | growth (U251 CNS) | growth (SK-MEL-5 melanoma) | growth (LOX IMVI melanoma) | growth (SK-MEL-28 melanoma) | growth (SK-MEL-2 melanoma) | growth (EKVX NSCLC) | growth (SN12C renal) | growth (UO-31 renal) | growth (TK-10 renal) | growth (ACHN renal) | growth (CAKI-1 renal) | growth (A498 renal) | growth (MOLT-4 leukemia) | growth (SR leukemia) | growth (UACC-62 melanoma) | growth (CCRF-CEM leukemia) | growth (PC-3 prostate) |
| --- | --- | --- | --- | --- | --- | --- | --- | --- | --- | --- | --- | --- | --- | --- | --- | --- | --- | --- | --- | --- |
| Oc1ccc(-c2nn(-c3ccccc3)cc2-c2nc3ccccc3s2)cc1 | 112% | 101% | 93.9% | 94% | 92.3% | 78.4% | 117% | 135% | 79.5% | 85.3% | 55.4% | 142% | 91.1% | 82% | 81.7% | 87.8% | 75.4% |  |  |  |
| CCn1c2ccccc2c2ccc(C(C)=O)cc21 | 95.9% | 94.9% | 106% | 101% | 94.4% |  | 106% | 112% | 99.2% | 114% | 106% | 105% | 98.1% | 94.1% | 83.8% | 96.8% | 97.8% | 97.9% |  |  |
| Cc1cc(C)n2nc(SCC(=O)Nc3sc4c(c3C(N)=O)CCC4)nc2n1 | 123% | 115% | 102% | 99.3% | 99% | 105% | 137% | 65% | 100% | 103% | 74.1% | 125% | 112% | 94.7% | 95.7% | 109% | 144% |  | 102% |  |
| COc1ccc(/C=N/NC(=O)c2ccc(S(C)(=O)=O)cc2)cc1OC | 97.9% | 85.9% | 97.3% |  | 97.9% | 102% | 109% | 91% | 103% | 98.3% | 90.8% | 96.9% | 102% | 89% | 94.6% | 65.9% | 92.5% | 92.7% | 103% | 88.5% |
| COc1cc(-c2cc(C(=O)Nc3nc4ccccc4s3)nc3cc(-c4ccccc4)nn23)cc(OC)c1OC | 17.4% | 36.6% | 98.5% | 66.7% | 35.5% | 27.4% | 39.9% | 73.7% | 107% | 99.5% | 87.9% | 106% | 101% | 84.6% | 127% | 76% | 67% |  | 72.3% |  |
| CC12CCC3C(CCC4CC(=O)/C(=C\O)CC43C)C1CCC(=O)O2 (stereo unspecified) | 108% | 97.5% | 119% | 100% | 113% |  | 114% | 121% | 106% | 107% | 55.9% |  | 109% | 105% |  | 106% |  | 109% |  |  |
| CCOC(=O)C(Cc1ccccc1)(C(=O)OCC)C(Br)C(=O)c1ccccc1 (stereo unspecified) | 69.7% | 73.5% | 97.5% | 88.1% | 87.2% | 70.4% | 91% | 83.5% | 88.8% | 88.7% | 37.6% | 69.2% | 44.3% | 52% | 82.4% |  |  |  |  |  |
| CC(=O)n1c2ccccc2c2ccccc21 | 105% | 97.6% | 113% | 104% | 108% |  | 107% | 123% | 103% | 107% | 83.6% | 115% | 117% | 97.5% | 95.1% | 104% |  | 114% |  |  |
| Cc1c(NCc2nnc3n(Cc4ccccc4)c(=O)c4c5c(sc4n23)CCCC5)c(=O)n(-c2ccccc2)n1C | 77.2% | 98% | 79.9% | 97.6% |  | 91.6% | 103% | 97.1% | 84.7% | 96.5% | 71.4% | 93.3% | 96% | 78% | 75.1% | 52.7% | 68.7% | 80% | 4.57% (active) |  |
| O=C1NCN(CCO)CN1 | 99.8% | 100% | 100% | 109% | 106% | 103% | 110% | 108% | 98.9% | 96.5% | 97.2% |  | 104% | 92.8% | 106% | 121% | 122% |  | 99.7% |  |
| CC(C)COCC(CN(Cc1ccccc1)c1ccccc1)N1CCCC1 (stereo unspecified) | -24.5% (active) | 72.5% | 79.1% |  | 51.4% | 47.5% | 84.9% | 77.2% | 54% |  | 37% | 29.9% |  | 57.1% | 83.3% | 28.8% | 51.8% | 81.1% | 41.7% | 41.9% |
| CC1=C(C(=O)Nc2ccccc2)C(c2ccc3c(c2)OCCO3)NC(=O)N1 (stereo unspecified) | 108% | 102% | 99.6% | 105% | 101% | 94.7% | 111% | 125% | 112% | 100% | 87% | 133% | 104% | 95.6% | 101% | 101% | 92.9% |  |  |  |
| O=C(Cn1ccnc1)NC(c1ccccc1)c1ccccc1 | 104% | 73.4% | 95.1% | 101% | 99.8% | 98% |  | 106% | 97.5% | 97% | 89.5% | 97.5% | 91.9% | 96.7% | 67.6% | 107% | 98.4% |  | 108% |  |
| Oc1[nH]c2ccc(Cl)cc2c1/C=c1/ccc2c(c1)N=C(c1ccc(C(F)(F)F)cc1)N=2 | 42.2% | 15.8% | 77% | 49.8% | 63.4% | 34.2% | 45.8% | 63.3% | 87.4% | 88.3% | 62.2% | 88.4% | 57% | 54.3% | 95.4% | 21.3% | 25.9% |  | 15.5% |  |
| O=C(Nc1ccc(Cl)cc1Cl)Nc1ccc(-c2cccnc2)cc1N1CCC(CO)CC1 | 28% | 39.4% |  | 29.8% | 27.4% | 37.7% | 46.6% | 34.9% | 50.6% | 30.7% | 17% | 52.8% | 41.1% | 25.5% | 6.41% (active) | -0.573% (active) | 6.57% (active) | 26% | 17.8% | 16.6% |
| O=C(/C=C/c1ccc(O)c(O)c1)N1CCN(c2ccc(Cl)cc2)CC1 | 80.1% | 72.1% | 73.9% |  | 54.5% |  | 81% |  |  | 69.8% | 24.5% | 49% | 48.1% | 50.5% | 72.1% | 27.3% | 26.6% | 81.3% | 32.6% | 61.7% |
| Cc1cc2c(cc1C)Nc1sc(NC(=O)CN3CCN(C)CC3)nc1C(=O)N2 | 99.8% | 104% | 96.6% |  |  |  | 108% |  |  | 103% | 94.3% | 99.9% | 111% | 106% | 102% | 87.4% | 79% |  | 98.3% | 101% |
| O=C(Nc1ccc(Cl)cc1)Nc1ccc(Oc2nncc3ccccc23)cc1 | 0.517% (active) | -3.13% (active) |  | -31.1% (active) | -43.3% (active) | -77.3% (active) | -31.6% (active) | 12.4% | 26.7% | -3.83% (active) | -51.6% (active) | 27.5% | -15.1% (active) | 18.7% | 24.5% | 3.99% (active) | 2.64% (active) | -14.3% (active) | 8.7% (active) | -29% (active) |
